Assay results reported in PubChem BioAssay AID1159580 (chemical genetic matrix, 2015).
Hit rate of the full screen: of about 5,500 compounds, about 2,000 (36%) were called active. Another 18% or so got no clear call; they are omitted. Cut-off read from the data, not from the text of the source: active = normalized growth mostly below about 0.91 (no sharp cut-off); inconclusive = no clear call, values can overlap the other calls; inactive = mostly above about 0.92. The list shows a part of the results.

Assay: chemical genetic growth profiling, strain panel (AID 1159580);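 note: tested at 20 µM; growth read once vehicle control cultures reached saturation at 30 °C; 1 = growth at the plate median or of vehicle wells; lower values mean less growth of the strain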
Conditions: growth OD

Measured: normalized growth

CN1C(CC(=O)c2ccccc2)CCCC1CC(O)c1ccccc1 (configuration not stated)
inactive: S. cerevisiae deletion strains, locus YJR075W, strain HOC1, hits give low values 0.998 | S. cerevisiae deletion strains, locus YKL009W, strain mrt4, hits give low values 0.994 | S. cerevisiae deletion strains, locus YKL068W, hits give low values 0.994 | S. cerevisiae deletion strains, locus YKL085W, strain MDH1 (second series), hits give low values 0.989 | S. cerevisiae deletion strains, locus YKL085W, strain MDH1, hits give low values 0.989 | S. cerevisiae deletion strains, locus YKL160W, strain elf1, hits give low values 1 | S. cerevisiae deletion strains, locus YKL190W, strain CNB1, hits give low values 1.01 | S. cerevisiae deletion strains, locus YKR001C, strain vps1, hits give low values 1 | S. cerevisiae deletion strains, locus YKR026C, strain gcn3, hits give low values 0.977 | S. cerevisiae deletion strains, locus YKR091W, strain srl3, hits give low values 0.975 | S. cerevisiae deletion strains, locus YLL001W, strain dnm1, hits give low values 0.967 | S. cerevisiae deletion strains, locus YLL026W, hits give low values 0.98 | S. cerevisiae deletion strains, locus YLL041C, strain sdh2, hits give low values 0.982 | S. cerevisiae deletion strains, locus YLR027C, strain aat2, hits give low values 0.965 | S. cerevisiae deletion strains, locus YLR039C, strain RIC1, hits give low values 1.04 | S. cerevisiae deletion strains, locus YLR058C, strain SHM2, hits give low values 1.01 | S. cerevisiae deletion strains, locus YLR102C, strain apc9, hits give low values 0.983 | S. cerevisiae deletion strains, locus YLR113W, strain HOG1, hits give low values 0.984 | S. cerevisiae deletion strains, locus YLR221C, strain rsa3, hits give low values 0.99 | S. cerevisiae deletion strains, locus YLR258W, strain gsy2, hits give low values 0.983 | S. cerevisiae deletion strains, locus YLR262C, strain YPT6 (second series), hits give low values 0.909 | S. cerevisiae deletion strains, locus YLR262C, strain YPT6, hits give low values 1.06 | S. cerevisiae deletion strains, locus YLR268W, strain sec22, hits give low values 0.928 | S. cerevisiae deletion strains, locus YLR320W, strain mms22, hits give low values 0.979 | S. cerevisiae deletion strains, locus YLR330W, strain CHS5, hits give low values 1 | S. cerevisiae deletion strains, locus YLR342W, strain FKS1 (second series), hits give low values 1.03 | S. cerevisiae deletion strains, locus YLR342W, strain FKS1, hits give low values 0.966 | S. cerevisiae deletion strains, locus YLR357W, strain rsc2, hits give low values 0.967 | S. cerevisiae deletion strains, locus YLR370C, strain arc18, hits give low values 0.962 | S. cerevisiae deletion strains, locus YLR371W, strain rom2, hits give low values 0.984 | S. cerevisiae deletion strains, locus YLR384C, strain iki3, hits give low values 0.974 | S. cerevisiae deletion strains, locus YLR418C, strain cdc73, hits give low values 0.957 | S. cerevisiae deletion strains, locus YML016C, strain PPZ1, hits give low values 1.01 | S. cerevisiae deletion strains, locus YML032C, strain rad52, hits give low values 0.973 | S. cerevisiae deletion strains, locus YML120C, strain ndi1, hits give low values 0.977 | S. cerevisiae deletion strains, locus YML124C, strain tub3, hits give low values 0.988 | S. cerevisiae deletion strains, locus YMR058W, strain fet3, hits give low values 0.969 | S. cerevisiae deletion strains, locus YMR078C, strain ctf18, hits give low values 0.991 | S. cerevisiae deletion strains, locus YMR125W, strain sto1, hits give low values 0.951 | S. cerevisiae deletion strains, locus YMR129W, hits give low values 0.976 | S. cerevisiae deletion strains, locus YMR205C, strain PFK2, hits give low values 0.971 | S. cerevisiae deletion strains, locus YMR223W, strain ubp8, hits give low values 0.993 | S. cerevisiae deletion strains, locus YMR231W, strain pep5, hits give low values 0.987 | S. cerevisiae deletion strains, locus YMR263W, strain SAP30, hits give low values 1.01 | S. cerevisiae deletion strains, locus YMR307W, strain GAS1, hits give low values 1.08 | S. cerevisiae deletion strains, locus YNL067W, strain RPL9B, hits give low values 0.986 | S. cerevisiae deletion strains, locus YNL071W, strain lat1, hits give low values 0.975 | S. cerevisiae deletion strains, locus YNL128W, strain TEP1, hits give low values 1.01 | S. cerevisiae deletion strains, locus YNL153C, strain GIM3, hits give low values 0.988 | S. cerevisiae deletion strains, locus YNL183C, strain NPR1, hits give low values 0.924 | S. cerevisiae deletion strains, locus YNL209W, strain ssb2, hits give low values 0.981 | S. cerevisiae deletion strains, locus YNL233W, strain BNI4, hits give low values 0.994 | S. cerevisiae deletion strains, locus YNL248C, strain rpa49, hits give low values 1.01 | S. cerevisiae deletion strains, locus YNL250W, strain rad50, hits give low values 0.981 | S. cerevisiae deletion strains, locus YNL271C, strain bni1, hits give low values 0.984 | S. cerevisiae deletion strains, locus YNL298W, strain CLA4, hits give low values 0.98 | S. cerevisiae deletion strains, locus YNL307C, strain MCK1, hits give low values 0.992 | S. cerevisiae deletion strains, locus YNL322C, strain KRE1 (second series), hits give low values 0.985 | S. cerevisiae deletion strains, locus YNL322C, strain KRE1, hits give low values 1.01 | S. cerevisiae deletion strains, locus YNR049C, strain mso1, hits give low values 0.973 | S. cerevisiae deletion strains, locus YNR052C, strain pop2, hits give low values 0.99 | S. cerevisiae deletion strains, locus YOL006C, strain TOP1, hits give low values 0.939 | S. cerevisiae deletion strains, locus YOL012C, strain htz1 0.951 | S. cerevisiae deletion strains, locus YOL147C, strain pex11, hits give low values 0.991 | S. cerevisiae deletion strains, locus YOR001W, strain rrp6, hits give low values 0.997 | S. cerevisiae deletion strains, locus YOR061W, strain CKA2, hits give low values 1.02 | S. cerevisiae deletion strains, locus YOR069W, strain VPS5, hits give low values 1.01 | S. cerevisiae deletion strains, locus YOR070C, strain gyp1, hits give low values 0.971 | S. cerevisiae deletion strains, locus YOR080W, strain dia2, hits give low values 0.988 | S. cerevisiae deletion strains, locus YOR083W, strain WHI5, hits give low values 1.01 | S. cerevisiae deletion strains, locus YOR106W, strain vam3, hits give low values 1 | S. cerevisiae deletion strains, locus YOR136W, strain idh2, hits give low values 0.993 | S. cerevisiae deletion strains, locus YOR144C, strain elg1, hits give low values 0.993 | S. cerevisiae deletion strains, locus YOR184W, strain ser1, hits give low values 0.988 | S. cerevisiae deletion strains, locus YOR231W, strain MKK1, hits give low values 0.978 | S. cerevisiae deletion strains, locus YOR265W, strain rbl2, hits give low values 0.973 | S. cerevisiae deletion strains, locus YOR270C, strain vph1, hits give low values 0.917 | S. cerevisiae deletion strains, locus YOR290C, strain snf2, hits give low values 0.951 | S. cerevisiae deletion strains, locus YOR316C, strain cot1, hits give low values 0.99 | S. cerevisiae deletion strains, locus YPL051W, strain arl3, hits give low values 0.998 | S. cerevisiae deletion strains, locus YPL055C, strain LGE1, hits give low values 1.01 | S. cerevisiae deletion strains, locus YPL078C, strain atp4, hits give low values 0.991 | S. cerevisiae deletion strains, locus YPL106C, strain sse1, hits give low values 0.954 | S. cerevisiae deletion strains, locus YPL240C, strain hsp82, hits give low values 0.998 | S. cerevisiae deletion strains, locus YPL241C, strain CIN2, hits give low values 1.01 | S. cerevisiae deletion strains, locus YPL256C, strain CLN2, hits give low values 0.938 | S. cerevisiae deletion strains, locus YPR119W, strain clb2, hits give low values 0.992 | S. cerevisiae deletion strains, locus YPR141C, strain kar3, hits give low values 0.992 | S. cerevisiae deletion strains, locus YPR163C, strain tif3, hits give low values 0.981 | S. cerevisiae deletion strains, locus YPR167C, strain met16, hits give low values 0.997 | S. cerevisiae deletion strains, strain wtn01, hits give low values 0.954 | S. cerevisiae strains, strain wild type, hits give low values 1.01
